Assay outcomes: PubChem, several laboratories
Sampled rows, rich in hits. Any-hit rate of the full collection: about 4.2%.
TIM10 inh: growth inhibitors of isogenic TIM10 control yeast, primary screen, counter-screen for tim10-1 yeast inhibitor project, luminescence, uHTS; S. cerevisiae TIM10 strain growth, BacTiter-Glo luminescence, 24 h; inhibition, % at 10 µM; actives 1.4% (n = 330,000); AID 463195, 2010;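 active = inhibition of 40% or more at the single tested concentration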;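 also: wild-type TIM10 isogenic control strain grown at permissive 25 °C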
NALP1 inh: NALP1 inflammasome inhibitors in reconstituted yeast, colorimetric, S. cerevisiae, triplicate retest; actives 0.61% (n = 280,000); S. cerevisiae NALP1/ASC/caspase-1 growth, X-gal OD620, 72 h; inhibition, % at 10 µM; in the data active = inhibition mostly above about 24%, no sharp cut-off; inactive = mostly below about 32%
tim23-1 inh: growth inhibitors of tim23-1 mutant yeast, primary screen, luminescence, uHTS; S. cerevisiae tim23-1 growth, BacTiter-Glo luminescence, 24 h; inhibition, % at 20 µM; actives 1.3% (n = 330,000);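 active = growth inhibition of the mutant yeast at or above 50%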;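 also: temperature-sensitive mutant grown at 25 °C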
tim10-1 inh: growth inhibitors of tim10-1 mutant yeast, primary screen, luminescence, uHTS; actives 2.2% (n = 330,000); S. cerevisiae tim10-1 ts strain growth, BacTiter-Glo, 24 h; inhibition, % at 20 µM; AID 463190, 2010;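 active = inhibition of at least 40%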;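 also: mutant grown at 25 °C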
NALP3 yeast inh: NALP3 inflammasome inhibitors in reconstituted yeast, primary screen, luminescence, uHTS. Yeast reconstituted NLRP3/ASC/caspase-1, beta-gal luminescence, 24 h. inhibition, % at 10 µM. actives 0.39% (n = 330,000). AID 2825, 2010;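 active = inhibition of 50% or more; inactive = inhibition below 50%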
V-ATPase pH: regulators of yeast V-ATPase proton pumping, primary screen, pHLuorin cytosolic pH fluorescence | S. cerevisiae | response, % at 10 µM | actives 0.37% (n = 350,000); in the data active = response mostly above about 7.3%, no sharp cut-off; inactive = mostly below about 5.4%; also: actives read high
tim23-1 confirm: tim23-1 mutant yeast growth inhibitors, confirmation, luminescence, single concentration | shares compounds with tim23-1 inh | S. cerevisiae tim23-1 growth, BacTiter-Glo luminescence, 24 h | inhibition, % at 20 µM | actives 83% (n = 4,400) | AID 463218, 2010;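 active = inhibition above about 39% in either of two replicate wells at 20 µM, limit read from the data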;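 also: temperature-sensitive tim23-1 mutant grown at 25 °C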
A number is an active result; . = inactive; / = not tested or not shown.

SMILES | TIM10 inh | NALP1 inh | tim23-1 inh | tim10-1 inh | NALP3 yeast inh | V-ATPase pH | tim23-1 confirm
N#C/C(=C\c1ccc(Cl)cc1)C(=O)Nc1cccnc1 | . | . | 65 | . | . | . | 68
Cc1cc2oc(=O)cc(-c3ccccc3)c2c(C)c1-c1ccc(CO)cc1 | . | / | 54 | . | / | . | .
COc1ccc(NC(=O)CSc2ncc(-c3ccc(F)cc3)n2Cc2ccco2)cc1 | . | . | . | . | . | . | /
Cc1cc(N2CCOCC2)n2nc(-c3cccc(F)c3)cc2n1 | . | . | . | . | . | . | /
CC(C)C(=O)Nc1cccc(-c2nc3ccccc3c(=O)o2)c1 | . | . | . | . | . | . | /
CC1CN(Cc2ccco2)C(=S)NC1=O (stereo not drawn) | / | / | / | / | / | . | /
Fc1ccc(-c2csc(Nc3ccccn3)n2)cc1 | . | . | 54 | . | . | . | 41
O=C(COC(=O)c1n[nH]c2ccccc12)c1cccc(Br)c1 | . | . | 50 | . | . | . | 40
CCOC(=O)N/N=C/c1ccc(N(CC)CC)cc1O | . | . | 60 | . | . | . | 72
CCc1nc(N2CCN(C(=O)CCl)CC2)c2c3c(sc2n1)CC(C)CC3 (stereo not drawn) | . | 40 | 55 | . | . | . | .
CCn1c(-c2ccccc2)csc1=Nc1ccc(O)cc1 | . | . | 58 | . | . | . | 39
COc1ccc(/C=N/NC(=O)c2cccs2)c2ccccc12 | . | / | 56 | . | . | . | 51
Cc1noc(C)c1CSc1nc2ccccc2c(=O)n1-c1ccccc1 | . | . | 52 | . | . | . | 45
Cc1nnc(NC(=O)CCn2c(=O)oc3ccccc32)s1 | . | . | . | . | . | . | /
CC(=O)n1cc(N(C(=O)CCl)c2ccccc2)c2ccccc21 | . | . | 54 | . | . | . | .
CC1(C)CC(=O)N(c2cccc(Cl)c2)C(=O)C1 | . | . | . | . | . | . | /
Cc1ccc(Cl)cc1N1CCN(C(=O)CCCn2c(=O)c3cccn3c3cccnc32)CC1 | . | . | . | . | . | . | /
COCCCN(C(=S)Nc1cc(Cl)cc(Cl)c1)C(C)c1ccccn1 (stereo not drawn) | . | / | 63 | . | . | . | 53
CCCCCOC(=O)Cc1c(C)nc(-c2ccccc2)[nH]c1=O | . | . | 54 | . | . | . | 52
O=C(NC1CCOCC1)C1CCC(=O)N(CCc2cccc(F)c2)C1 (stereo not drawn) | . | . | . | . | . | . | /
CC(=O)n1cc(N(C(=O)CCl)c2ccc([N+](=O)[O-])cc2)c2ccccc21 | . | . | 64 | . | . | . | 49
CCc1ccc(S(=O)(=O)Nc2nccs2)cc1 | . | . | . | . | . | . | /
O=C1N=C(c2ccccc2)S/C1=C\c1cccs1 | . | . | . | . | . | . | /
O=C(N/N=C/c1cc([N+](=O)[O-])ccc1O)c1cc(-c2ccccc2)nc2ccccc12 | . | . | 58 | . | . | . | 58
O=C(Nc1nc(-c2cccs2)c(-c2ccccc2)s1)c1ccco1 | . | . | 55 | . | . | . | 62
SMILES | TIM10 inh | NALP1 inh | tim23-1 inh | tim10-1 inh | NALP3 yeast inh | V-ATPase pH | tim23-1 confirm
O=S(=O)(Nc1ccc(S(=O)(=O)N2CCCC2)cc1)c1ccc(F)cc1F | . | / | . | . | . | . | /
CSc1nc(C)c(CCO)c(=O)[nH]1 | . | . | . | . | . | . | /
Cc1ccc(C)c(Nc2nc(-c3cccnc3)cs2)c1 | . | . | 50 | . | . | . | .
CCCn1c(SCC(=O)Nc2ccccc2N2CCCCC2)nc2c1c(=O)n(C)c(=O)n2C | . | . | . | . | . | . | /
Cc1cccc(NC(=O)/C(C#N)=C/c2ccc(Cl)cc2)n1 | . | . | 60 | . | . | . | 68
O=C(/C(=C/O)N=Nc1ccccc1)c1ccco1 | . | . | 55 | . | . | . | 59
CCOC(=O)C1CCN(C(=O)CN2C(=O)CSc3ccc(S(=O)(=O)N4CCOCC4)cc32)CC1 | . | . | . | . | . | . | /
CC1(C)C=Cc2c(ccc3c2OC[C@H](c2ccc(O)cc2O)C3)O1 | . | / | 75 | . | . | . | .
O=C(CCS(=O)(=O)c1ccc(Br)cc1)N1CCCCCC1 | . | . | . | . | . | . | /
COc1ccc(OC)c(NC(=S)NC(=O)c2ccc(Br)o2)c1 | . | . | . | . | . | . | /
COc1cccc(CNC(=O)Cn2c(=O)c3cccn3c3ccccc32)c1 | . | . | . | . | . | . | /
CCCCCOc1ccc(C(=O)CCC(=O)Nc2ccc(NC(C)=O)cc2)cc1 | . | . | . | . | . | . | /
CCCSc1nc(C)c2cc(C)cc(C)c2n1 | . | . | . | . | . | . | /
COc1cc(/C=C/[N+](=O)[O-])ccc1OC(=O)c1cc2ccccc2oc1=O | . | . | 80 | . | . | . | 73
Cc1ccc(Nc2nc3ccccc3s2)c(C)c1 | . | . | 58 | . | . | . | 46
Clc1ccc2c(N/N=C/c3ccccc3Br)ccnc2c1 | . | . | . | . | . | . | /
Cc1ccc(Nc2nc(Cl)nc(NC(C)(C)C)n2)cc1 | . | . | 50 | . | . | . | 40
CCOc1ccc(/C=N/NC(=O)c2csc(C)c2C)c(OCC)c1 | . | . | . | . | . | . | /
COc1ccc([C@H]2N[C@]3(CCCN(Cc4ccc(Cl)cc4)C3=O)[C@H]3C(=O)N(Cc4ccccc4)C(=O)[C@@H]23)cc1 | / | / | / | / | / | . | /
Nc1nonc1-n1nnc(C(=O)N/N=C/c2ccc(OCc3cccc(Cl)c3)cc2)c1CN1CCCCC1 | . | . | . | . | . | . | /
COC(=O)N/N=C/c1ccc(-c2cc(Cl)cc(Cl)c2)o1 | . | . | 57 | . | . | . | 62
COc1ccccc1CNC(=O)COC(=O)C1CCN(S(=O)(=O)c2ccc(C)c(C)c2)CC1 | . | / | . | . | . | . | /
CC(C)NC1=C(Cl)C(=O)c2ccccc2C1=O | . | . | 55 | . | . | . | 45
CCCOc1ccc2ccccc2c1/C=C1\SC(=O)NC1=O | . | . | 55 | . | . | . | 51
c1ccc2c(c1)OCCOCCOCCOCCOc1ccccc1OCCOCCOCCO2 | . | . | . | . | . | . | /
Cc1ccc(O)c(N=Nc2ccccc2)n1 | . | / | 54 | . | . | . | 54
O/N=C/c1ccc(OCc2ccccc2)c(Br)c1 | / | . | / | / | / | . | /
